# About 21,000 targets were measured; listed, in parts, are those with the largest changes and a random draw of the rest.
# Target: TMLHE_Q9NVH6_51_SLTCAWQQHEDHFELK (UniProt Q9NVH6)
# Test: probe-labelled cysteine peptide fold change vs DMSO (competition) (log2 fold change); higher = less target engagement (more negative = stronger competition)
# Conditions: THP-1, incubation time: 4 h
# 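Note: competitive profiling in live THP-1 cells: cysteine peptides tagged with an iodoacetamide desthiobiotin (IA-DTB) probe, intensity after compound treatment relative to DMSO-treated cells.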
# UniProt Q9NVH6, sequence (Q9NVH6 whole entry, looked up): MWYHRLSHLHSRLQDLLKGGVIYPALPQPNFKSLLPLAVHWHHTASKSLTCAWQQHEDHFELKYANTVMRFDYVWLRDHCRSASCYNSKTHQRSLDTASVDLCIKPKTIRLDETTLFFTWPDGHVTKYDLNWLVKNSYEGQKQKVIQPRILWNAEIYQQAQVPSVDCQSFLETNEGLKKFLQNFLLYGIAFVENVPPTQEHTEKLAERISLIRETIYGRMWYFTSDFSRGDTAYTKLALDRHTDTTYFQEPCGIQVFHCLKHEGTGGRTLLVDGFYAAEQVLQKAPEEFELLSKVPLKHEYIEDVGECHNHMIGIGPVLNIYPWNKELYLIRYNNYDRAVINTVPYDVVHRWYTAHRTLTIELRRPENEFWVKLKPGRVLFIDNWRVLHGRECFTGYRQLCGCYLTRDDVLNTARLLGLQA
structure (smiles),measurement,setting,value
Cc1cc(C(=O)N2CCCN(C(=O)CCl)CC2)ccc1-c1ccccc1 [compound 10],probe-labelled cysteine peptide fold change,10 µM,-0.0542
same,probe-labelled cysteine peptide fold change,50 µM,-0.13
